Screening data: PubChem BioAssay, Broad Institute
In the library only some 3.4% were active in any assay of this set; here they are far more common.
HSF-1 act: increases HSF-1 driven luciferase reporter signal. 300,000 compounds, 1.7% hits. NIH3T3-HGL HSF-1 luciferase reporter, MG132, 8 h; 100% = twice DMSO control signal. AID 504408. activation, % at 9 µM;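 active = mean replicate activation of at least 50% with a set share of replicates each reaching 50%; inconclusive = only one of those two conditions met; inactive = mean below 50% and too few replicates reaching it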;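 also: 0% = median of the neutral control wells and 100% = twice that signal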
Vif inh: blocks HIV Vif function | inhibition, % at 7.49 µM | HEK293T cells, Vif self-association by quenched fluorescence, imaging, 24 h | 340,000 compounds, 0.35% hits; in the data active = inhibition above about 50%, passing the limit was not always enough; inconclusive = no clear call, values can overlap the other calls; inactive = below about 31%
esBAF inh: inhibitors of esBAF chromatin remodeling in mouse ES cells; Bmi1-luciferase knock-in reporter, 24 h; 100% = twice the neutral-well signal; reporter increase, % at 12.5 µM; 350,000 compounds, 2% hits; in the data active = activation above about 40%; inconclusive = no clear call, values can overlap the other calls;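 also: 0% = median of the plate's neutral control wells and 100% = double that signal; a rise in the Bmi1 reporter signal indicates esBAF inhibition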
HSF1 inhib: HSF1 inhibition; AID 2098; NIH3T3-HGL HSE-luciferase, MG132-induced, luminescence 8 h; active compounds read low; activity change, negative = inhibition, % at 7.5 µM (by protocol); 300,000 compounds, 0.77% hits;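 active = more than half of replicate wells show activity change below -50%, luminescence cut by over half; inconclusive = some wells, but at most half, below -50%; inactive = no replicate well below -50%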;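 also: luciferase reports HSF-1 transcriptional activity via heat shock element; 0% = median of DMSO wells and -100% = zero luminescence signal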
An asterisk follows results filed as active; i = inactive; ? = inconclusive; . = no result shown.

SMILES	HSF-1 act	Vif inh	esBAF inh	HSF1 inhib
COc1cc(NC(=O)c2ccc3snnc3c2)cc(OC)c1	24.7	-4.0	46.9*	11.8
Brc1cc2c(cc1Cn1c(-c3cncs3)nc3ccccc31)OCO2	10.9	-8.4	-1.1	2.0
O=C(C=Cc1cccc(O)c1)c1ccccc1O	.	-6.5	?	.
O=C(/C=C/c1ccc(O)cc1)c1ccc(O)cc1O	?	-1.0	70.0*	55.0
O=C(Nc1ccc2nsnc2c1)N1CCCCCC1	25.9	9.8	36.7	17.2
Cc1cc(Cl)ccc1NC(=S)Nc1ccccn1	55.5*	-6.5	.	26.6
CNC(=O)C[C@H]1CC[C@@H]2[C@H](COC[C@@H](O)CN2S(=O)(=O)c2ccccc2Cl)O1	.	.	-2.0	.
Cc1ccc(NC(=O)c2ccc3nc[nH]c3c2)cc1C	31.4	5.8	88.5*	16.4
N#Cc1ccccc1OCC(=O)Nc1ccc2c(c1)OCCO2	.	-0.7	65.9*	.
COc1ccc(CN(C)C[C@@H]2Oc3ccc(NS(=O)(=O)c4ccc(OC)cc4)cc3C(=O)N([C@H](C)CO)C[C@@H]2C)cc1	.	.	6.8	.
CCCC1=Nc2cc(C(=O)NCCCN3CCOCC3)ccc2Sc2ccccc21	2.1	20.8	-2.5	2.0
CC(C)C(=O)Nc1nc(-c2ccc([N+](=O)[O-])cc2)cs1	25.2	-10.2	.	18.5
N#C[C@@H]1[C@H](c2ccc(C#Cc3cccc(F)c3)cc2)[C@@H](CO)N1C(=O)C1CCC1	.	.	-66.2	.
CC(=O)Nc1ccc(N=Cc2c(O)c3ccccc3oc2=O)cc1	63.2*	6.9	0.3	26.2
COC(=O)N/N=C\C=C\c1ccc2c(c1)OCO2	19.0	-8.6	.	18.1
Cc1ccc(OCC(=O)N2CCCc3ccccc32)cc1	.	-0.5	38.3	.
Nc1nc2ccc(C(=O)Nc3ccccc3)cc2s1	40.2	-3.9	50.8*	10.2
O=c1[nH]c(CSc2ncnc3sccc23)nc2ccccc12	56.1*	-2.6	.	29.8
CC1CC(C)CN(CCCNC(=O)c2ccc3nc(N4CCOCC4)sc3c2)C1 (centres undefined)	-11.1	8.7	-0.8	-0.3
Oc1ccccc1C1=Nc2nc3ccccc3n2C(c2ccccc2)C1 (centres undefined)	48.1	.	48.8*	25.5
NS(=O)(=O)c1ccc(NC(=O)COC(=O)c2ccc3c(c2)OCCO3)cc1	-7.1	17.0	-7.1	0.5
O=C(Cc1ccccc1)Nc1ccc(N2CCOCC2)cc1	-2.9	59.3*	.	-5.3
CCOC(=O)C1=C(c2ccccc2)NC(=O)NC1c1ccsc1 (centres undefined)	-61.4	1.3	-6.8	-51.4*
O=C(Cn1cc2c(n1)CCCCC2)NC1CCCCCC1	7.8	-10.8	47.1*	12.9
C[C@H](CO)N1C[C@H](C)[C@@H](CN(C)C(=O)c2ccccc2)OCCCC[C@H](C)Oc2ccc(NC(=O)CCCN(C)C)cc2C1=O	.	.	6.4	.
SMILES	HSF-1 act	Vif inh	esBAF inh	HSF1 inhib
COc1ccc([N+](=O)[O-])cc1NC(=O)Cc1ccccc1Cl	0.4	-8.6	.	-1.4
CCCc1ccc2oc(C(=O)NCCc3cnn(C)c3)c(C)c2c1	40.1	-12.3	47.4*	39.9
Cc1cccc(CS(=O)(=O)Cc2ccc(C(=O)NCc3ccccc3)o2)c1	5.6	-2.2	-4.4	1.7
C/C(=N\NC(N)=S)C1=CCC2C3CC[C@H]4CC(O)CC[C@]4(C)C3CC[C@]12C (some centres undefined)	51.5*	-3.1	7.3	24.6
CNC(=O)C[C@@H]1CC[C@@H]2[C@H](COC[C@H](O)CN2S(=O)(=O)c2cccc(Cl)c2)O1	.	.	-4.1	.
O=C(Nc1ccn(Cc2ccc(Cl)cc2)n1)c1ccccc1	45.4	-3.8	56.4*	33.2
CO[C@@H]1CN(C)C(=O)c2ccc(NC(C)=O)cc2OC[C@H](C)N(CC2CCCCC2)C[C@@H]1C	.	.	-2.1	.
CCCN1CCN(C(=O)c2cc(COc3ccc4ncccc4c3)on2)CC1	-66.3	0.1	.	-57.0*
O=C(/C=C/c1ccccc1)c1ccccn1	32.8	-17.9	33.4	20.0
CC(=O)Nc1ccc(/C(C)=N/NC(=O)c2ccc(F)cc2)cc1	7.3	8.4	.	2.9
CN(C(=O)c1ccccc1C(=O)OCC(=O)Nc1ccc(S(N)(=O)=O)cc1)c1ccccc1	-82.5	2.6	.	-78.7*
COc1cccc(CNC(=O)Nc2cccs2)c1	42.0	-5.4	-8.0	18.2
COc1ccc(-n2cc(CNCCc3cscn3)c(-c3ccccc3Cl)n2)cc1	59.1*	.	.	27.8
C=CCNC(=O)c1ccc2c3n(nc2c1)-c1ccc(Cl)cc1CO3	33.1	i	53.0*	23.1
Cc1cccc(NC(=O)CC2CCC2)c1	-1.3	17.1	14.9	-4.1
O=C(COc1ccccc1[N+](=O)[O-])N1CCCc2ccccc21	15.7	-1.0	9.6	11.4
CCOC(=O)c1sc(NC(=O)c2sccc2C)cc1C	73.4*	-2.8	5.1	41.9
CSc1nc2ccc(NC(=O)c3cccs3)cc2s1	.	-14.9	77.7*	.
CO[C@@H]1CN(C)C(=O)c2ccc(NC(=O)C3CC3)cc2OC[C@@H](C)N(C(=O)CN(C)C)C[C@H]1C	.	.	-2.1	.
c1coc(-c2nn3c(-c4ccco4)nnc3s2)c1	43.1	-2.6	-4.8	12.8
O=C(c1ccccc1F)N1C[C@H]2[C@@H](c3ccccc31)[C@@H](CO)N2C(=O)c1ccncc1	.	.	-0.1	.
CSc1sccc1/C=N/O	0.1	-7.5	.	0.9
C[C@H]1CCCCO[C@@H](CN(C)C(=O)c2ccccc2)[C@@H](C)CN([C@@H](C)CO)C(=O)c2cc(NC(=O)Nc3ccc(C(F)(F)F)cc3)ccc2O1	.	.	-10.7	.
Cc1ccc(NC(=O)c2sc(Cl)nc2-c2ccccc2)cc1C	61.0*	-3.4	12.4	25.9
C[C@H]1CCCCO[C@@H](CN(C)C(=O)Nc2ccccc2)[C@@H](C)CN([C@@H](C)CO)C(=O)c2cc(NS(=O)(=O)c3cccs3)ccc2O1	.	.	3.0	.
SMILES	HSF-1 act	Vif inh	esBAF inh	HSF1 inhib
Oc1ccccc1C1SC(c2ccccc2O)SC(c2ccccc2O)S1 (centres undefined)	.	59.5*	1.7	.
CCOc1ccc(-c2cn(-c3ccc(OC)cc3)c(SC)n2)cc1	61.7*	-4.5	64.6*	37.9
Cc1cc(N2CCN(C)CC2)nc2ccc(NC(=O)c3cccnc3Cl)cc12	-68.4	8.6	-3.5	-58.9*
Cc1ccc(S(=O)(=O)Nc2ccc3c(c2)C(=O)N([C@H](C)CO)C[C@H](C)[C@H](CN(C)C(=O)NC2CCCCC2)OCCCC[C@H](C)O3)cc1	.	.	5.7	.
O=C(Nc1cccc(Cl)c1)c1csc(COCCO)n1	.	.	47.3*	.
CCCCOC(=O)Nc1ccc2c(C)cc(=O)oc2c1	45.0	-0.3	67.7*	25.8
CCCc1nc2ccc(NC(=O)c3cccs3)cc2c(=O)n1Cc1ccccc1Cl	61.3*	1.4	.	19.3
CCOC(=O)C(C(=O)OCC)C(Nc1cccc(Br)c1)c1ccccc1 (centres undefined)	203.0*	-0.2	15.4	182.2
